Bioassay records deposited in PubChem BioAssay by National Center for Advancing Translational Sciences (NCATS).
DRD3 antagonist: qHTS of D3 Dopamine Receptor Antagonist: qHTS; D(3) dopamine receptor (Homo sapiens), P35462; D3R cells, DiscoveRx beta-arrestin luminescence, antagonist mode; hits give low values; max response, negative = inhibition, %; 360,000 compounds, 2.5% hits; in the data active = max response below about -50%; inconclusive = no clear call, values can overlap the other calls; note: % is set by controls: 0 for no effect and ±100 for the full control effect
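Cells expressing the human receptor were seeded at 1500 cells/well, incubated overnight at 37 degrees C in 5% CO2, then exposed to library compounds with dopamine controls for 90 minutes at 37 degrees C before luminescent detection.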
Rango release inh: qHTS Assay for Inhibitors of RanGTP induced Rango (Ran-regulated importin-beta cargo) - Importin beta complex dissociation; Snurportin-1 (Homo sapiens) + GTP-binding nuclear protein Ran (Homo sapiens) + Importin …; Biochemical FRET Rango-importin beta, RanGTP-induced dissociation; Potency, µM (series often up to 46.1 µM), for inactives: at the top dose activity change, negative = inhibition; 340,000 compounds, 0.071% hits; note: potency is the fitted concentration of half-maximal effect; % of control where 0% means no effect; nearly all actives have a fitted effect of over 45% in size
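Rango/importin beta premix (0.1/0.25 uM final), PBS + 1 mM DTT + 0.02% Tween-20 + 0.1% BSA; cpd 5 min RT; FRET pre-read; + RanGTP-RCC1 (0.6 uM Ran, 2 mM GTP, 0.2 uM RCC1); 45 min RT; FRET post-read, ex 430, em 486/530 nm.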
Rango complex inh: qHTS Assay for Inhibitors of Rango (Ran-regulated importin-beta cargo) - Importin beta complex formation. Importin subunit beta-1 (Homo sapiens), Q14974. Rango CFP/YFP FRET sensor + importin beta, 45 min. Potency, µM (doses to about 92.2 µM), without a hit: at the top dose inhibition of complex formation. 340,000 compounds, 0.031% hits;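 note: potency is the fitted concentration of half-maximal effect; 0% = DMSO wells and 100% = buffer wells lacking importin beta; nearly all actives have a fitted effect of over 15% in size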
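FRET biosensor Rango (snurportin 1 IBB between N-terminal EYFP and C-terminal Cerulean), 50 nM in PBS/1 mM DTT/0.02% Tween-20/0.1% BSA, preincubated 5 min RT with compound; 0.125 microM importin beta added, 45 min RT, CFP/YFP FRET ratio read.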
DRD3 agonist: qHTS of D3 Dopamine Receptor Agonist: qHTS. D(3) dopamine receptor (Homo sapiens), P35462. D3R DiscoveRx beta-arrestin cells, luminescence, 90 min. max activation, %. 410,000 compounds, 0.58% hits; in the data active = max activation above about 30%; note: 0% is about no effect
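Agonist-mode cell screen: cells plated at 1500/well and incubated overnight at 37 °C, then exposed to library compounds for 90 min at 37 °C. Detection reagent was added for 30–60 min at room temperature, and luminescence was read.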
PTAP TSG101 blk: qHTS Assay for Iinhibitors of HIV-1 Budding by Blocking the Interaction of PTAP/TSG101 | Tumor susceptibility gene 101 protein (Homo sapiens), Q99816 | Fluorescence polarization, FITC-PTAP peptide / Tsg101 binding | Potency, µM (series often up to 115 µM), inactives show top-dose activity change, negative = inhibition, actives largely listed as inhibitors | 340,000 tested, under 10 active | AID 493005, 2010; active = well fitted inhibition curve with a large enough effect in the main read-out, with a control signal flat, not every such curve was filed as active; inconclusive = small, poorly fitted or top-dose-only effect, or effect the other way, or a change in a side signal; inactive = no such curve, though single readings can be large or run the other way; note: potency is the fitted concentration of half-maximal effect; % of control where 0% means no effect
Target sequence (Q99816 whole entry, looked up): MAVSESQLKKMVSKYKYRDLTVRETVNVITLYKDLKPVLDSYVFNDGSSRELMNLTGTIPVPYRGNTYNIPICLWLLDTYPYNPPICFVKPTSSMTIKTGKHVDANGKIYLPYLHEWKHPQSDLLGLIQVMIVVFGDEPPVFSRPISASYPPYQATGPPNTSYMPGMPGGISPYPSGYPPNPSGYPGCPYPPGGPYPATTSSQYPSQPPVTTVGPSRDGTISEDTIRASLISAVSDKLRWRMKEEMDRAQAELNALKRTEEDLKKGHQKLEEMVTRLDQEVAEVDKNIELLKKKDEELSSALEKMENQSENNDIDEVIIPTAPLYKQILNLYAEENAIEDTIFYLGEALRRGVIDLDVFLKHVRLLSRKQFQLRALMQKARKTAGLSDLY
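Fluorescence polarization binding of Tsg101 binding domain (10 uM final) to FITC-labeled PTAP peptide (50 nM final) in HEPES pH 7.5 buffer with NaCl, Tween 20, EDTA, TCEP. Compounds added before peptide; binding 20 min at RT.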
MmCpn inh: Inhibitors of TCP-1 ring complex (TRiC) of Methanococcus maripaludis (MmCpn): qHTS. purified Mm-Cpn ATPase, ADP Transcreener TR-FRET. Potency, µM (highest dose often 76.9 µM), without a hit: at the highest dose activity, negative = inhibition, actives largely listed as inhibitors. 330,000 compounds, 0.031% hits. AID 504842, 2011; active = well fitted inhibition curve with a large enough effect; inconclusive = small, poorly fitted or top-dose-only effect; note: potency is the fitted concentration of half-maximal effect; % is set by controls: 0 for no effect and ±100 for the full control effect; nearly all actives have a fitted effect of over 80% in size
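TR-FRET (320 nm excitation; 590 and 665 nm emission) reports ADP made from 10 uM ATP by 25 nM enzyme; compounds were preincubated 10 min, reaction run 30 min, both at 37°C.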
* hit, by the source's call; ? = inconclusive; nt = not tested or not shown; ! = not active in a repeat. Rows were chosen to be rich in hits. Some 2.9% of all compounds tested hit in one or more screens of this group. Unless noted, calls come from the whole dose curve.

SMILES	DRD3 antagonist	Rango release inh	Rango complex inh	DRD3 agonist	PTAP TSG101 blk	MmCpn inh
O=C(CCn1c(=O)c2cccn2c2cccnc21)NCc1ccc(F)cc1	nt	nt	nt	-2.8	nt	nt
O=C(CCN1CCN(c2ccccc2)CC1)Nc1ccccc1	?	-3.6%	8.9%	-6.2	1.9%	-0.1%
CCC(C)NC(=O)c1cc(C)no1 (stereo not given)	-63.6*	-1.7%	5.7%	-8.8	-4.7%	-2.9%
O=C(CCCCCN1C(=O)CCC1=O)Nc1ncn[nH]1	-53.3*	-4.3%	-2.1%	1.0	-4.9%	-5.1%
O=C(CN1C(=O)S/C(=C\c2ccc(-c3cc(C(=O)O)ccc3Cl)o2)C1=O)Nc1ccc2c(c1)OCO2	nt	nt	nt	nt	nt	-0.6%
COc1ccc(CNC(=O)c2[nH]c(C(F)(F)F)nc2-c2ccccc2)cc1	14.7	nt	nt	6.9	nt	nt
CN1/C(=C/C=C/c2n(C)c3cc([N+](=O)[O-])c([N+](=O)[O-])cc3[n+]2C)C(C)(C)c2ccccc21	-57.2*	nt	nt	-8.7	nt	nt
NNC(=O)c1cc2ccccc2[nH]1	-52.0*	-17.6%	0.3%	-9.5	-5.2%	0.6%
COC(=O)C1=C(C)NC(C)=C(C(=O)OCCN2CCN(C(c3ccccc3)c3ccccc3)CC2)C1c1cccc([N+](=O)[O-])c1 (stereo not given)	nt	nt	nt	-26.5	nt	nt
O=C(c1ccccc1)N1CCN(Cc2ccc3c(c2)OCO3)CC1	-78.4*	-16.2%	4.7%	-25.0	2.6%	2.4%
Cc1ccc(CN(C(=O)c2ccc(F)cc2)c2ccccn2)o1	nt	nt	nt	-0.8	nt	nt
C#CCN(C[C@@H]1[C@@H](OC(=O)NC2CCCC2)[C@@H](OC(=O)NC2CCCC2)Cn2c(=O)ccc(=O)n21)S(=O)(=O)c1ccc(C)cc1	-64.0*	nt	nt	-12.7	nt	nt
COc1ccc2c(c1)OC[C@H]1[C@H]2N2C(=O)c3cc(Cl)ccc3NC(=O)[C@@]2(C)[C@H]1c1ccccc1	?	-10.9%	-7.2%	-12.3	-3.2%	-14.3%
NC(=O)C(c1ccccc1)C1CCCCC1 (stereo not given)	21.4	8.7%	0.2%	3.5	-4.9%	3.1%
CCOC(=O)NC(NCCc1ccccc1)(C(F)(F)F)C(F)(F)F	-5.7	0.7%	-1.2%	31.4*	-8.4%	-0.9%
c1ccc(CNc2ncnc3ccccc23)cc1	22.2	-2.9%	0.5%	32.8*!	-2.0%	1.3%
Cc1ccccc1-c1noc(-c2cccnc2N(C)Cc2ccc(Cl)cc2)n1	nt	nt	nt	-4.9	nt	nt
N#C/C(=C/C1=C(N2CCOCC2)C(=C/c2cccc([N+](=O)[O-])c2)/CC1)C(=O)Nc1ccccc1F	-17.3	-13.6%	2.5%	38.8*	15.9%	nt
CN(C)c1cccc(C(=O)Nc2ccc3nc4n(c(=O)c3c2)CCCCC4)c1	-60.6*	9.7%	-0.4%	-2.5	4.9%	-1.0%
COc1ccccc1NC(=O)c1cc2cc3ccc(OC)c(Cl)c3nc2s1	nt	nt	nt	-4.5	nt	nt
CCCCN(CC)C(=O)c1nn(C)c2c1CSc1ccccc1-2	nt	nt	nt	-1.6	nt	nt
O=C(O)c1cccc(N2C(=O)c3cc([N+](=O)[O-])cc4cc([N+](=O)[O-])cc(c34)C2=O)c1	-57.9*	-8.9%	2.8%	-25.4	-7.7%	-2.4%
